Laboratory results taken from PubChem BioAssay (NCATS).
Records with an inconclusive call do not appear. A call without a number means that no potency is given here. The source made the active and inactive calls. Unless noted, calls follow the shape of the dose curve; as a rule, active = well fitted curve in the direction sought with a large enough effect; inconclusive = small, poorly fitted or top-dose-only effect, or another doubt; inactive = no such curve, though single readings can be large; an effect the other way counts as inactive or inconclusive.

Biological target: Luciferin 4-monooxygenase (Photinus pyralis) (UniProt P08659)
Assay: Biochemical firefly luciferase enzyme assay for NPC (AID 624030);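 also: purified P. pyralis luciferase at 10 nM with luciferin and ATP substrate; nearly all actives have a fitted effect of over 70% in size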
Conditions: purified P. pyralis luciferase, luminescence, 5 min; series mostly up to 58.6 µM
Summary of the method: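 Purified P. pyralis luciferase at 10 nM in 50 mM Tris Acetate (final), luminescence read within 5 minutes of enzyme addition to compounds. Activity normalised to PTC124 versus DMSO; concentration-response curves classed by r2, magnitude and activity.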

Luciferin 4-monooxygenase (Photinus pyralis), sequence (P08659 whole entry, looked up): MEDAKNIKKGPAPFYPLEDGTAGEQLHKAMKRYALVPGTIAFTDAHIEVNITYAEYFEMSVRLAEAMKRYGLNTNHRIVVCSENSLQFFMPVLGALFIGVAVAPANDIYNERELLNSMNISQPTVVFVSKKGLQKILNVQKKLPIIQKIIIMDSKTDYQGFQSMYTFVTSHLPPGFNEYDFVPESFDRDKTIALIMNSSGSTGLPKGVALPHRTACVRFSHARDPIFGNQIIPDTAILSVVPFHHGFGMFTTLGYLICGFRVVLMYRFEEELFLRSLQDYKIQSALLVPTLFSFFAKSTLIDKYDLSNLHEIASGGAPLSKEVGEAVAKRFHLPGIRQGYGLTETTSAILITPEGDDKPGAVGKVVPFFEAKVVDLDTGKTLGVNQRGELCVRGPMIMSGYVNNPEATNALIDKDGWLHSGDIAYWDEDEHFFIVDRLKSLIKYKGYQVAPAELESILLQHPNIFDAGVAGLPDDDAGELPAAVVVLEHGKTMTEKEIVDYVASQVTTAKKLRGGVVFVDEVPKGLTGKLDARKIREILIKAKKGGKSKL

Compound | Potency
N[C@@H](Cc1cc(I)c(Oc2ccc(O)c(I)c2)c(I)c1)C(=O)O | inactive
CCCCC | inactive
C[C@H](CCC(=O)O)[C@H]1CC[C@H]2[C@@H]3CC[C@@H]4C[C@H](O)CC[C@]4(C)[C@H]3C[C@H](O)[C@]12C | inactive
CCOC(C)OCC | inactive
O=c1n(CC2CO2)c(=O)n(CC2CO2)c(=O)n1CC1CO1 (configuration not stated) | inactive
CCCCC(CC)COS(=O)(=O)O (configuration not stated) | inactive
COC(=O)c1ccccc1O | inactive
CN(CCO)CC(O)Cn1cnc2c1c(=O)n(C)c(=O)n2C (configuration not stated) (tested in a mixture with another compound) | inactive
CC/C=C\C/C=C\C/C=C\CCCCCCCC(=O)O | inactive
C[C@H]1O[C@@H](O[C@H]2[C@@H](O)C[C@H](O[C@H]3[C@@H](O)C[C@H](O[C@H]4CC[C@@]5(C)[C@H](CC[C@@H]6[C@@H]5C[C@@H](O)[C@]5(C)[C@@H](C7=CC(=O)OC7)CC[C@]65O)C4)O[C@@H]3C)O[C@@H]2C)C[C@H](O)[C@@H]1O | inactive
C=C(C)C1CC=C(C)CC1 (configuration not stated) | inactive

System: not listed separately
Assay: S16 Schwann cell viability assay (CellTiter-Glo assay) (AID 624031);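 also: cellular ATP luminescence as a viability measure; nearly all actives have a fitted effect of over 70% in size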
Conditions: S16 rat Schwann cells viability, 24 h; series mostly up to 57.5 µM
Summary of the method: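 This viability control uses native rat S16 Schwann cells grown in DMEM plus 10% FBS. After a 24 h compound treatment at 37 °C, CellTiter-Glo luminescence reports ATP content, scaled against DMSO-treated and cell-free wells.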

Compound | Potency
[O-][N+](=Nc1ccccc1)c1ccccc1 | inactive
N[C@@H](Cc1cc(I)c(Oc2ccc(O)c(I)c2)c(I)c1)C(=O)O | inactive
CCCCC | inactive
C[C@H](CCC(=O)O)[C@H]1CC[C@H]2[C@@H]3CC[C@@H]4C[C@H](O)CC[C@]4(C)[C@H]3C[C@H](O)[C@]12C | inactive
CCOC(C)OCC | inactive
O=c1n(CC2CO2)c(=O)n(CC2CO2)c(=O)n1CC1CO1 (configuration not stated) | inactive
CCCCC(CC)COS(=O)(=O)O (configuration not stated) | inactive
COC(=O)c1ccccc1O | inactive
CN(CCO)CC(O)Cn1cnc2c1c(=O)n(C)c(=O)n2C (configuration not stated) (tested in a mixture with another compound) | inactive
ClC(Cl)Cl | inactive
CC/C=C\C/C=C\C/C=C\CCCCCCCC(=O)O | inactive
C[C@H]1O[C@@H](O[C@H]2[C@@H](O)C[C@H](O[C@H]3[C@@H](O)C[C@H](O[C@H]4CC[C@@]5(C)[C@H](CC[C@@H]6[C@@H]5C[C@@H](O)[C@]5(C)[C@@H](C7=CC(=O)OC7)CC[C@]65O)C4)O[C@@H]3C)O[C@@H]2C)C[C@H](O)[C@@H]1O | inactive
C=C(C)C1CC=C(C)CC1 (configuration not stated) | inactive

System: not listed separately
Assay: S16 Schwann cell PMP22 intronic element firefly luciferase assay (AID 624032); also: nearly all actives have a fitted effect of over 30% in size
Conditions: S16 rat Schwann cells, PMP22 element FLuc, 24 h; series mostly up to 57.5 µM
Summary of the method: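 Rat S16 Schwann cells stably carrying firefly luciferase driven by a PMP22 intronic element, in 10% FBS, treated 24 h at 37 C. ONE-Glo luminescence normalized to PTC124 control and DMSO (0%); curves classed by r2, magnitude and activity.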

Compound | Potency
C[C@H](CCC(=O)O)[C@H]1CC[C@H]2[C@@H]3CC[C@@H]4C[C@H](O)CC[C@]4(C)[C@H]3C[C@H](O)[C@]12C | inactive
CCOC(C)OCC | inactive
CCCCC(CC)COS(=O)(=O)O (configuration not stated) | inactive
COC(=O)c1ccccc1O | inactive
CN(CCO)CC(O)Cn1cnc2c1c(=O)n(C)c(=O)n2C (configuration not stated) (tested in a mixture with another compound) | inactive
ClC(Cl)Cl | inactive
CC/C=C\C/C=C\C/C=C\CCCCCCCC(=O)O | inactive
C[C@H]1O[C@@H](O[C@H]2[C@@H](O)C[C@H](O[C@H]3[C@@H](O)C[C@H](O[C@H]4CC[C@@]5(C)[C@H](CC[C@@H]6[C@@H]5C[C@@H](O)[C@]5(C)[C@@H](C7=CC(=O)OC7)CC[C@]65O)C4)O[C@@H]3C)O[C@@H]2C)C[C@H](O)[C@@H]1O | inactive
C=C(C)C1CC=C(C)CC1 (configuration not stated) | inactive

System: not listed separately
Assay: S16 Schwann cell PMP22 intronic element beta-lactamase assay (AID 624044; calls by dose curve; also: nearly all actives have a fitted effect of over 15% in size)
Conditions: S16 rat Schwann cells, PMP22 element beta-lactamase FRET, 24 h; ratio activity, negative = inhibition: at 38.3 µM (top of the series) unless noted
Summary of the method: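 Beta-lactamase reporter under a PMP22 intronic regulatory element in stable S16 rat Schwann cells; 24 h compound exposure. 460 nm blue signal normalized between DMSO (0%) and potassium clavulanate, with 535 nm FRET tracking viability; curves classed by r2 and response.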

Compound | ratio activity, negative = inhibition
[O-][N+](=Nc1ccccc1)c1ccccc1 | 3.38% (inactive)
N[C@@H](Cc1cc(I)c(Oc2ccc(O)c(I)c2)c(I)c1)C(=O)O | -3.84% (inactive)
CCCCC | 1.47% (inactive)
C[C@H](CCC(=O)O)[C@H]1CC[C@H]2[C@@H]3CC[C@@H]4C[C@H](O)CC[C@]4(C)[C@H]3C[C@H](O)[C@]12C | 1.95% (inactive)
O=c1n(CC2CO2)c(=O)n(CC2CO2)c(=O)n1CC1CO1 (configuration not stated) | -25.3% (inactive)
CN(CCO)CC(O)Cn1cnc2c1c(=O)n(C)c(=O)n2C (configuration not stated) (tested in a mixture with another compound) | 1.27% (inactive)
ClC(Cl)Cl | 4.84% (inactive)
CC/C=C\C/C=C\C/C=C\CCCCCCCC(=O)O | 3.48% (inactive)
C=C(C)C1CC=C(C)CC1 (configuration not stated) | -0.885% (inactive)
